Compounds with a hit are over-represented: about 6.5% of the library has one in this group of screens.
Vaccinia Venus = qHTS for Stage-Specific Inhibitors of Vaccinia Orthopoxvirus: Venus Reporter Primary qHTS; AID 720580, 2013; Potency, µM (series often up to 36.5 µM), inactives show at the highest dose activity change, negative = inhibition, usual class: inhibitors; hit rate 0.46% among 330,000; Vaccinia virus Venus reporter expression, fluorescence; calls by dose curve; tested in A549 cells; further: potency means the concentration at half of the fitted maximal effect; nearly all actives have a fitted effect of over 30% in size
MARV entry inh = qHTS for inhibitors of binding or entry into cells for Marburg Virus. Potency, µM (titrated, usually from 37.8 µM), for the others: top-dose activity change, negative = inhibition, actives largely listed as inhibitors. AID 540276, 2011. hit rate 1.8% among 300,000. Marburg virus pseudotyped entry inhibition, cell reporter; calls by dose curve; tested in HEK293 cells; further: potency means the concentration at half of the fitted maximal effect
FMDV inh = High Throughput Screening for Foot and Mouth Disease Virus Antivirals | AID 1159524, 2015 | Potency, µM (highest dose often 57.9 µM), without a hit: at the highest dose activity change, negative = inhibition, most hits filed as inhibitors | FMDV antiviral cell-based qHTS | hit rate 1.2% among 410,000; calls by dose curve; tested in HEK293T cells; further: read-out not given here; potency means the concentration at half of the fitted maximal effect; nearly all actives have a fitted effect of over 45% in size
HCMV antiviral = qHTS Assay for inhibitors of the human cytomegalovirus (HCMV); HFF cells, HCMV-luciferase reporter, 72 h; hits give low values; activity change, negative = inhibition, % at 57.5 µM; hit rate 4.5% among 410,000; AID 1259415, 2018; in the data active means activity change below about -60%; inconclusive means no clear call, values can overlap the other calls; inactive means above about -39%
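HFF cells seeded 16 h at 37C, treated with compounds, infected with luciferase-reporter HCMV at MOI 1 PFU/cell; luciferase read at 72 h post infection, normalized to buffer-only and Salinomycin controls.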
Lassa entry inh = qHTS for Inhibitors of binding or entry into cells for Lassa Virus. Lassa virus pseudotype entry inhibition, cell reporter. Potency, µM (series often up to 37.9 µM), for inactives: top-dose activity change, negative = inhibition, hits mostly inhibitors. hit rate 1.2% among 300,000; calls by dose curve; tested in HEK293 cells; further: potency means the concentration at half of the fitted maximal effect; nearly all actives have a fitted effect of over 50% in size
Vaccinia mCherry = qHTS for Stage-Specific Inhibitors of Vaccinia Orthopoxvirus: mCherry Reporter Primary qHTS; Vaccinia virus mCherry reporter infection, fluorescence; Potency, µM (highest dose often 36.5 µM), without a hit: at the top dose activity change, negative = inhibition, usual class: inhibitors; hit rate 0.63% among 310,000; AID 720579, 2013; calls by dose curve; tested in A549 cells; further: potency means the concentration at half of the fitted maximal effect; nearly all actives have a fitted effect of over 35% in size
* marks the source's active call; other numbers are inactive results; i = inactive; u = inconclusive; x = not tested or not shown; ! = a repeat was not active; [ ] = remark or other dose. On the % scale 0 is the no-effect control and ±100 the full control effect.

SMILES | Vaccinia Venus | MARV entry inh | FMDV inh | HCMV antiviral | Lassa entry inh | Vaccinia mCherry
CC(=O)OCCN1c2ccccc2Sc2cnccc21 | -15% | x | -9% | u | x | i
CCc1ccc(NC(=O)C2CCN(S(=O)(=O)c3ccc4c(c3)CC(C)N4C(C)=O)CC2)cc1 (stereo unspecified) | u | x | 16µM* | -93* | x | -11%
COc1ccc(-c2nc3cnc(N4CCN(C)CC4)nc3n(Cc3ccc(F)cc3)c2=O)cc1 | x | x | -13% | x | x | x
COc1ccc(C(c2nnnn2-c2ccc(OC)cc2)N2CCC(n3c(=O)[nH]c4ccccc43)CC2)cc1 (stereo unspecified) | -14% | x | u | -61* | x | -26%
CC(=O)c1c(NCc2ccccc2)nc(=O)n(-c2ccccc2)c1C | x | 12% | 28% | -29 | u | x
Cc1ccc(NCc2cccn2-c2nnc(N3CCC(C(=O)NCc4ccc(OC(C)C)cc4)CC3)s2)cc1 | u | u | u | -80* | x | u
O=C(Nc1ccccc1)C1=C[C@H](c2csc3ccccc23)C[C@H](OCCCCO)O1 | u | x | 12% | 15 | x | -30%
COc1ccc(-c2cc3nc(NCc4ccc(N(C)C)cc4)n(C)c(=O)c3s2)cc1OC | u | x | 28µM* | u | x | i
O=C(c1ccoc1)N1CCN(c2cc(-c3ccccc3)nc3cc(-c4ccc(Br)cc4)nn23)CC1 | -24% | x | 22µM* | -63* | x | -20%
CCc1cccc(NC(=O)Cn2c(=O)n(CCC(=O)NCc3ccccc3Cl)c(=O)c3sccc32)c1 | -22% | 12%[46.1 µM] | 8% | -37 | -18%[46.1 µM] | -25%
CC(C)[Si]1(C(C)C)OCC2OC(n3cnc4c(N)ncnc43)C(N)C2O[Si](C(C)C)(C(C)C)O1 (stereo unspecified) | -28% | 13µM* | u | -27 | u | -30%
O=C(Nc1cccc(C(F)(F)F)c1)c1ccc(-c2ccc(F)c(F)c2)c2ccoc12 | u | x | -19% | -76* | x | u
O=C(N/N=C/c1ccco1)c1cc(C2CC2)nc2ccccc12 | x | -36% | x | 30 | u | x
CN(C)c1ccc(CNc2nc3cc(-c4ccc(F)cc4)sc3c(=O)n2C)cc1 | -22% | x | 0% | -86* | x | -1%
O=C1c2ccccc2NC2(c3ccccc3)c3ccccc3-n3nncc3CN12 (stereo unspecified) | x | x | x | 9 | x | x
CC(=O)Nc1ccc(NC(=O)CSc2nc3ccccc3nc2N2CCOCC2)cc1 | -6% | -6%[46.1 µM] | -24% | 33 | u | -13%
COc1ccc(C2=CC(c3c(C)nn(-c4ccccc4)c3Cl)n3nnnc3N2)cc1OC (stereo unspecified) | u | u | 18µM* | u | u | x
CCNC(=O)N1CCN(CCCC(c2ccc(F)cc2)c2ccc(F)cc2)CC1 | -22% | 10µM* | u | -79* | u | i
Cc1nc(C)c(-c2ccc(SCC(=O)Nc3ccccc3)nn2)s1 | -21% | -28% | u | u | -22% | u
O=[N+]([O-])c1cccc(-c2nc(-c3cccs3)c(-c3cccs3)[nH]2)c1 | u | u | u | 4 | -15% | -26%
CC(C)(C)c1cc(C(C)(C)C)c2oc(=O)c(-c3nc4ccc(C(=O)O)cc4[nH]3)cc2c1 | -9%[7.34 µM] | x | -21% | 17 | -1%[46.1 µM] | -8%[7.34 µM]
CC(C)c1cc(C(N)=O)c(NC(=O)c2cccc(COc3ccc(Cl)cc3)c2)s1 | -13% | 3.2µM* | -19% | 12 | u | -5%
COc1ccc(CCNC(=O)C2CCCN(c3nc(C)cc(C)n3)C2)cc1 (stereo unspecified) | -6% | 6%[46.1 µM] | u | -21 | -4% | -10%
Cc1nc2ccc(NS(=O)(=O)c3c(C)c(C)cc(C)c3C)cc2s1 | u | u | 11% | -61* | u | u
COc1cccc(CNc2nc3cc(-c4ccsc4)sc3c(=O)n2C)c1OC | -14% | x | 32µM* | -68* | x | 13%
SMILES | Vaccinia Venus | MARV entry inh | FMDV inh | HCMV antiviral | Lassa entry inh | Vaccinia mCherry
COc1ccc(-c2cc(C(F)(F)F)n3nc(C(=O)NCC45CC6CC(CC(C6)C4)C5)cc3n2)cc1 | 5% | 1%[46.1 µM] | -16% | -4 | -16%[46.1 µM] | 9%
Cc1ccc(S(=O)(=O)NCC2CCCO2)cc1 (stereo unspecified) | -10% | 29% | 13% | 18 | 10% | -14%
O=C1NC(=O)C(=Cc2cc3c(cc2[N+](=O)[O-])OCO3)C(=O)N1 | -1% | -2%[46.1 µM] | -4% | -63* | 1% | -3%
CCC(C)n1c(SCC(=O)Nc2cc(C)on2)nc2ccccc2c1=O (stereo unspecified) | u | 4µM* | -23% | -6 | -12% | i
O=C(NCc1nc(-c2ccc(C(F)(F)F)cc2)no1)Nc1ccc(F)cc1F | -21% | u | -11% | 76 | 15% | -20%
Cc1ccc(-c2nc3ccccc3[nH]2)s1 | -6% | 13µM* | 14% | 99 | u | -14%
COCCNC(=O)[C@@]1(Sc2ccc(OC)cc2)CC(=O)N[C@@H]1c1ccc(OC)cc1 | x | x | x | -12 | x | x
CCN1/C(=C\C(=S)Nc2ccccc2)Sc2ccccc21 | -28% | u | -5% | -61* | u | -26%
CC(C)(C)NC(=O)CSc1nc2ccc(Nc3nc(N4CCOCC4)nc(N4CCOCC4)n3)cc2s1 | x | x | u | -66* | x | x
COc1cc(/C=C/C(=O)OCC(=O)N2CCCc3ccccc32)ccc1O | -22% | 1.3µM* | -10% | -15 | -26% | -29%
C[C@@H]1CC[C@H]2C(=O)N(Cc3ccc(Cl)cc3)C[C@H](O)CN2[C@@H]1c1ccc(Br)cc1 | x | 29%[14.2 µM] | x | x | x | x
Cc1cc(C)cc(NC(=O)c2ccc3oc(=O)c(S(=O)(=O)c4ccc(F)cc4)cc3c2)c1 | 2% | u | 20µM* | 5 | -9%[46.1 µM] | -10%
CCCNS(=O)(=O)c1ccc(OCC(=O)N2CCN(c3ccccc3)CC2)cc1 | 0% | -11%[46.1 µM] | 14% | -23 | 0% | -10%
Cc1ccc(-c2cn3c(n2)sc2cc(C(=O)NCCCN4CCCCC4)ccc23)cc1 | 8.9µM* | x | 27% | x | 8%[46.1 µM] | 11µM*
CCN(CCCl)c1cc(CN(C)C)cc(NC(=O)c2ccc(C(=O)Nc3cc(CN(C)C)cc(N(CC)CCCl)c3)cc2)c1 | 2.8µM* | u | u | -101* | u | 1.3µM*
COc1ccc(/C=C2\CCc3ccccc3C2=O)cc1O | u | 11µM* | u | 20 | u | 11µM*
O=c1[nH]c2ccccc2n1C1CCN(C(c2cccs2)c2nnnn2-c2ccc3c(c2)OCCO3)CC1 (stereo unspecified) | u | x | 7% | -80* | x | u
Cc1cc(Oc2ccc(-c3ccccc3)cc2)nc(N2CCOCC2)n1 | 2% | 11µM* | u | 19 | 4µM* | x

Source: PubChem BioAssay (National Center for Advancing Translational Sciences (NCATS))
